This note sets out measurements from PubChem BioAssay (NCI).

This is part of a sample that, as a whole, favours compounds with a hit. Of some 83,000 tested, about 20% had one in any assay.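 Results are percent growth after 48 hours of single-concentration exposure. 100 means growth as in untreated cells, lower positive values show inhibition; negative values down to -100 show cell death.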 The source made the active and inactive calls. Rule for the calls: active = growth percent below 10; inactive = the rest.

For the assay, the system named is MDA-MB-468 breast. The assay can be described thus: NCI-60 one-dose screen, 48 h (100 = growth as untreated, 0 = no growth, -100 = all killed). The following applies: 10 µM unless noted.
Consider `C/C(=N\NC(=S)N1CCCC1)c1ccccn1`, for which the growth is -31.9% (active).
Regarding `NC(N)=N/N=C/c1ccc(Cl)cc1`, the growth was 44% (inactive).
As for `COc1ccc(/C=N\Nc2nc(SCC(C)C)nc(-c3ccc(OC)cc3)c2C#N)cc1`, the figure is 71.8% (inactive); as for `COc1ccc(C2c3cccn3-c3ccccc3N2C(C)=O)cc1` (stereo unspecified), 93.9% (inactive); as for `Nc1ncnc2c1c(C(F)(F)F)cn2[C@@H]1O[C@H](CO)[C@@H](O)[C@H]1O`, -41.1% (active).
With `COc1ccc(NC(=O)/C=C/c2ccc(NC(=O)N3CCCC3)cc2)cn1` the figure was 116% (inactive); with `C=C(C)COC(=O)c1ccccc1C(=O)OCC1(C)CO1` (stereo unspecified), 108% (inactive); with `COc1ccc2c(c1)C(=O)c1c-2c(OCCN(C)C)nc2ccccc12`, 44.8% (inactive).
With `CCOCC(O)(c1ccc(Cl)cc1)c1ccc(Cl)cc1` the figure was 102% (inactive); with `C=CCN(CCOC(=O)c1ccc([N+](=O)[O-])cc1)CCOC(=O)c1ccc([N+](=O)[O-])cc1`, 105% (inactive); with `C=C(C)[C@@H]1CC[C@]2(CO)CC[C@]3(C)[C@H](CC[C@@H]4[C@@]5(C)C=C(C#N)C(=O)C(C)(C)[C@@H]5CC[C@]43C)[C@@H]12`, 8.08% (active).
On to `O=[N+]([O-])c1ccc(OCCO)cc1`, for which the growth was 120% (inactive).
`c1ccc(-c2nc(N3CCCNCC3)c3nc(-c4ccccc4)oc3n2)cc1`: the growth is -52.9% (active).
With `N/C(=N\O)c1ccncc1` the figure was 121% (inactive); with `O=C(O)c1ccc(N=CC(=O)c2ccc(-c3ccccc3)cc2)cc1`, 83.5% (inactive).
As for `Clc1nnc2c3ccccc3ccn12`, the growth is 101% (inactive).
